# This is a sample that favours compounds with a hit; in the whole collection about 21% have one here.
# SARS PLpro yeast-1 = inhibitors of SARS-CoV papain-like protease in yeast. AID 485353. 0.19% of 330,000 active. Potency, µM (series often up to 32.9 µM), actives largely listed as activators. S. cerevisiae expressing SARS-CoV PLpro, growth rescue; also: nearly all actives have a fitted effect of over 55% in size
# Shiga inhibitor = inhibitors of Shiga toxin in Vero cells; Vero cells, Shiga toxin protein synthesis inhibition reporter; inhibition, % at 38.7 µM; 9.2% of 290,000 active; AID 2315; in the data active = inhibition mostly above about 28%, no sharp cut-off; inactive = mostly below about 43%
# NS1 function inh = blocks influenza NS1 protein function | 0.4% of 270,000 active | AID 2326 | Potency, µM (highest dose often 46.1 µM); also: actives are rising curves; nearly all actives have a fitted effect of over 50% in size
#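 S. cerevisiae expressing influenza A NS1, grown in glucose, washed, then diluted 1:100 into pH 6.0 -URA galactose medium with 23 nl compound. Growth recovery read as OD600; NS1-free strain serves as control.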
# Pf growth 48h = P. falciparum growth inhibition at 48 hours (one generation); P. falciparum luciferase growth in erythrocytes, 48 h; AID 504832; 5.9% of 310,000 active; Potency, µM (highest dose often 28.7 µM), actives largely listed as inhibitors; active = well fitted inhibition curve with a large enough effect; inconclusive = small, poorly fitted or top-dose-only effect, or another doubt; inactive = no such curve, though single readings can be large or run the other way
#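 Luciferase-expressing parasites in RBCs, 2% Hct / 0.1% parasitemia final; RPMI 1640 + 0.5% Albumax; 37 C, 5% CO2, one generation; luminescence read-out, lower signal = inhibition.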
# Cycloheximide cs = counter-screen hit for Shiga toxin inhibitors, cycloheximide | 12% of 300,000 active | max response, % | cell reporter, cycloheximide protein synthesis inhibition counterscreen | AID 2314; in the data active = max response mostly above about 13%, no sharp cut-off; inactive = mostly below about 14%; also: read at 38.3 µM for the half of the compounds with a filed dose
# Pf growth 96h = P. falciparum growth inhibition at 96 hour, primary screen for plastid delayed-death inhibitors; P. falciparum luciferase reporter growth, 96 h; Potency, µM (top dose mostly 28.7 µM), actives largely listed as inhibitors; 6.9% of 320,000 active; AID 504834; active = well fitted inhibition curve with a large enough effect; inconclusive = small, poorly fitted or top-dose-only effect, or another doubt; inactive = no such curve, though single readings can be large or run the other way
#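 Erythrocytes infected with luciferase-expressing P. falciparum were dispensed at 2% hematocrit and 0.05% parasitemia (final), then incubated with compounds 96 hours at 37 C in 5% CO2. Luminescence after detection reagent addition reported growth.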
# Flu NS1 inh = validation of influenza NS1 protein function inhibitors. shares compounds with NS1 function inh. influenza NS1 function cell assay, 15-point titration. activity change, negative = inhibition, % at 32.9 µM. 1,400 tested, under 10 active
# Flu PR8 replic = influenza virus titer reduction, NS1 project; MDCK infected influenza A/PR/8/34, virus titer TCID50; active compounds read low; 30% of 95 active; shares compounds with NS1 function inh; AID 504647; virus titer (log TCID50), log10 TCID50 at 5 µM; call rule not given here
# SARS PLpro yeast-2 = Inhibits SARS-CoV PLP in yeast, hit validation. shares compounds with SARS PLpro yeast-1. yeast expressing SARS-CoV PLpro, growth phenotype rescue. calls only. 19% of 1,000 active. AID 652038; call rule not given here
# A number is an active result; n = inactive; u = inconclusive; x = no result given. Unless noted, calls follow the shape of the full dose curve.
SMILES,SARS PLpro yeast-1,Shiga inhibitor,NS1 function inh,Pf growth 48h,Cycloheximide cs,Pf growth 96h,Flu NS1 inh,others
Cc1ccc(-c2nc(CS(=O)CC(=O)N3CCN(c4ccc(F)cc4)CC3)c(C)o2)cc1 (stereo not drawn),n,n,n,n,n,u,x,
COc1ccc(/C=C2/C(=O)N(c3c(F)c(F)c(F)c(F)c3F)N=C2C)cc1,n,x,11µM,n,20,u,n,
O=C(c1ccc(N2CCOCC2)c([N+](=O)[O-])c1)N1CCCC(C(F)(F)F)C1 (stereo not drawn),x,x,x,n,x,n,x,
COc1ccc(NC(=S)N(CCc2c(C)[nH]c3ccc(C)cc23)Cc2cccs2)cc1,n,n,11µM,n,n,n,n,
O=[N+]([O-])c1ccc(Nc2ccc(Cl)cc2)nc1,n,n,n,n,n,n,x,
CCOc1ccc2nc(COC(=O)c3cccc([N+](=O)[O-])c3)c(C(C)=O)[n+]([O-])c2c1,n,n,u,n,n,n,x,
O=C(CCCN1C(=O)c2ccccc2C1=O)NCCN1C(=O)S/C(=C\c2cccs2)C1=O,n,n,n,n,n,u,x,
COC(=O)CSc1nc2[nH]ncc2c(=O)[nH]1,n,n,x,n,n,n,x,
Cc1ccc(SCCC(=O)OC(C(=O)NC(N)=O)C(C)C)cc1 (stereo not drawn),n,n,x,n,n,n,x,
Cc1cc2cc(CNC(=O)c3ccc(S(=O)(=O)N(C)C)cc3)ccc2n1C,n,n,11µM,u,n,u,n,
Cc1sc2ncnc(SCC(=O)c3ccc(Cl)s3)c2c1C,n,n,7.1µM,n,n,n,n,
COc1ccc(NC(=O)NCc2ccc(Cl)cc2)cc1,n,n,n,n,n,n,x,
CCN(CC)S(=O)(=O)c1cc(C(=O)OCC(=O)Nc2c(F)cccc2F)ccc1F,u,n,n,n,n,n,x,SARS PLpro yeast-2=n
O=c1cc(O)c2ccc(O)cc2o1,n,n,n,n,n,n,x,
O=c1[nH]c(=S)n(-c2ccc(Br)cc2)c(O)c1C=Nc1ccc(N2CCOCC2)cc1,n,n,7.9µM,n,16,n,n,
O=C(/C=C/c1ccc(Cl)c([N+](=O)[O-])c1)Nc1cccc(NC(=O)c2ccco2)c1,n,67,18µM,12µM,36,u,n,
O=C(Nc1ccc(-c2cc3ccccc3oc2=O)c(Cl)c1)c1cccnc1,n,n,2.2µM,n,n,n,n,
Cc1cc2nc3c(=O)n(C4CCCCC4)c(=O)[nH]c3nc2cc1N,n,n,7.9µM,n,n,u,n,
CC(=O)Nc1ccc(S(=O)(=O)N(C)CC(=O)OCC(=O)N(C)c2ccccc2)cc1,n,n,n,n,n,n,x,
Cc1ccc(NC(=O)c2cc(-c3ccc4c(c3)OCO4)on2)cc1,n,n,n,n,n,n,x,
Nc1ccc(S(N)(=O)=O)cc1N,n,n,4.5µM,n,n,n,n,
Cc1ccc2cccnc2c1N,u,n,x,n,n,n,x,SARS PLpro yeast-2=n
Cc1cc2cc(CNC(=O)c3ccc(S(=O)(=O)N4CCOCC4)cc3)ccc2n1C,n,n,11µM,13µM,n,u,n,
O=C1N(CN2C(=O)C3(OCCO3)c3ccccc32)c2ccccc2C12OCCO2,n,n,n,n,n,n,x,
Cc1ccc(CNC(=O)CN2C(=O)CSc3ccc(S(=O)(=O)N4CCCCC4)cc32)cc1,n,n,n,u,n,n,x,
SMILES,SARS PLpro yeast-1,Shiga inhibitor,NS1 function inh,Pf growth 48h,Cycloheximide cs,Pf growth 96h,Flu NS1 inh,others
COc1cc(CC(=O)OCn2nnc3ccccc3c2=O)cc(OC)c1OC,n,n,x,n,n,n,x,
COc1ccc2cc(C(C)=O)c(=O)oc2c1,n,n,n,n,n,n,x,
O=C(COC(=O)C1CCN(S(=O)(=O)c2ccc3c(c2)OCCO3)CC1)Nc1cc(C(F)(F)F)ccc1Cl,n,n,n,n,n,n,x,
COc1ccc(S(=O)(=O)NCC(=O)N(CC(=O)NCC2CCCO2)Cc2ccc(F)cc2)cc1 (stereo not drawn),n,n,n,n,n,n,x,
CCOc1ccc(N(CC(=O)NCCc2ccccc2)C(=O)CCC(=O)Nc2nccs2)cc1,n,n,n,u,n,n,x,
COc1ccc(Cl)cc1C(=O)Nn1cnnc1,n,n,n,n,n,u,x,
Cc1cc(C)c(NC(=O)CNC(=O)c2ccc3ncsc3c2)c(C)c1,n,x,x,x,x,x,x,
O=C(NCC1CCCO1)C(c1cccs1)N(Cc1cccs1)C(=O)c1ccc(-c2ccccc2)[nH]1 (stereo not drawn),n,n,13µM,u,n,n,n,
Cc1ccnc(N2CCCC(C(=O)Nc3cccc(C)c3C)C2)n1 (stereo not drawn),n,n,n,n,n,n,x,
O=C(CSc1nc2ccccc2c(=O)n1-c1ccc(F)cc1)Nc1cc(S(=O)(=O)N2CCOCC2)ccc1Cl,n,n,13µM,6.6µM,n,3.7µM,n,
COc1cc(C(C(=O)NC2CCCCC2)N(C(=O)Cc2c[nH]c3ccccc23)c2ccc(C)cc2)cc(OC)c1OC (stereo not drawn),n,n,11µM,n,n,n,n,
CN(C)c1ccc(/C=N/NC(=O)c2cc(=O)[nH]c3ccccc23)cc1,n,n,n,n,n,n,x,
Cc1cc(NC(=O)CSc2nc3cc4c(cc3c(=O)n2CCc2ccccc2)OCO4)no1,n,n,13µM,n,9.4,u,n,
CCN(CC)S(=O)(=O)c1cccc(NC(=O)C2SC(=Nc3ccc(C)cc3C)C(C(=O)NC(C)COC)=C2N)c1 (stereo not drawn),n,n,13µM,x,n,3.7µM,n,
CC(C)(C)NC(=O)C(c1ccsc1)N(CCc1ccccc1)C(=O)Cn1nnc2ccccc21 (stereo not drawn),n,n,u,u,n,u,n,
COc1ccc(Cc2nnc(NC(=O)c3cc(OC)c(OC)c(OC)c3)s2)cc1,n,n,n,n,n,n,x,
O=C(CN1CCc2ccccc2C1)NCc1ccco1,n,n,u,n,n,x,n,
O=S(=O)(c1ccccc1)N1CCN(C(=S)Nc2ccccc2Cl)CC1,n,n,n,u,n,u,x,
COc1ccc(CNC(=O)CCc2c(C)nc3ncnn3c2C)cc1,n,n,5µM,n,n,u,n,
CCCN(C(=O)COC(=O)CSc1ccc([N+](=O)[O-])cc1)C1CCS(=O)(=O)C1 (stereo not drawn),n,x,x,n,x,n,x,
O=C(COC(=O)c1ccccc1)NC1CCCCCC1,n,x,x,x,x,x,x,
CCc1nnc(NC(=O)CSc2nnc(C3CC3)n2C)s1,n,n,n,n,n,n,x,
CC(=O)N/C(=C\c1cccc([N+](=O)[O-])c1)C(=O)NC1CCCCC1,u,61,11µM,n,49,n,n,SARS PLpro yeast-2=n

# Screens (PubChem BioAssay)
